This passage reports AC50 and outcome results from PubChem BioAssay (EPA / NIEHS).

Read-out in experiment [1]: Interleukin-8 (IL8), CXCL8 (gene 3576)
In words: BSK_BE3C_IL8: BioMAP Diversity Plus: BE3C Assay for Interleukin-8 (IL8) Biomarker Activity (AID 2284280). The following applies: primary human bronchial epithelial cells. The method, boiled down:
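Dose human bronchial epithelial cells with chemical; incubate 24 h; quantify IL-8 by ELISA; fit response upward versus DMSO controls.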

Read-out in experiment [2]: Epidermal growth factor receptor (EGFR), EGFR (gene 1956)
Nature of the experiment: BSK_BE3C_EGFR: BioMAP Diversity Plus: BE3C Assay for Epidermal growth factor receptor (EGFR) Biomarker Activity (AID 2284281). The following applies: primary human bronchial epithelial cells. The gist of the method:
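ELISA read-out of EGFR levels on human bronchial epithelial primary cells collected 24 h post-dosing. DMSO served as negative control and baseline for gain-of-signal fitting.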

Read-out in the next experiment: KRT18 (gene 3875)
In words: BSK_BE3C_Keratin818: BioMAP Diversity Plus: BE3C Assay for Keratin 818 Biomarker Activity (AID 2284282). The following applies: primary human bronchial epithelial cells. The method, boiled down:
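Keratin 8/18 levels, detected by ELISA, served as the endpoint after 24 h chemical exposure of primary human bronchial epithelial cells. Gain of signal relative to DMSO negative control defined activity.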

Read-out in experiment [3]: Matrix Metallopeptidase 9 (MMP9), MMP9 (gene 4318)
Nature of the experiment: BSK_BE3C_MMP9: BioMAP Diversity Plus: BE3C Assay for Matrix Metallopeptidase 9 (MMP9) Biomarker Activity (AID 2284283). The following applies: primary human bronchial epithelial cells. The gist of the method: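 ELISA read-out of MMP-9 after 24 h compound exposure of human lung bronchial epithelial primary cells (BE3C). Fit in gain direction vs DMSO negative control; total protein by SRB in parallel cultures flagged overt cytotoxicity.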

Read-out in experiment [4]: Plasminogen activator inhibitor-1 (PAI1), SERPINE1 (gene 5054)
Nature of the experiment: BSK_CASM3C_PAI1: BioMAP Diversity Plus: CASM3C Assay for Plasminogen activator inhibitor-1 (PAI1) Biomarker Activity (AID 2284284).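 Further: PAI-1 protein level measured by ELISA 24 h after dosing.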 The following applies: primary human coronary artery smooth muscle cells.

Read-out in experiment [5]: Monocyte Chemoattractant Protein-1 (MCP1), CCL2 (gene 6347)
Nature of the experiment: BSK_hDFCGF_MCP1: BioMAP Diversity Plus: hDFCGF Assay for Monocyte Chemoattractant Protein-1 (MCP1) Biomarker Activity (AID 2284285). The following applies: primary human foreskin fibroblasts. The method, boiled down: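 MCP-1 ELISA readout was taken 24 hours after dosing primary human dermal fibroblasts in the hDFCGF system, with DMSO as baseline. Parallel sulforhodamine B staining of total protein tracked overt cytotoxicity.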

Read-out in experiment [6]: Vascular cell adhesion molecule 1 (VCAM1), VCAM1 (gene 7412)
In words: BSK_IMphg_VCAM1: BioMAP Diversity Plus: IMphg Assay for Vascular cell adhesion molecule 1 (VCAM1) Biomarker Activity (AID 2284286). The following applies: primary human endothelial cells with macrophages. As to the method: BSK_IMphg is a cell-based, multiplexed-readout assay that uses venular endothelial cells and macrophages, a human vascular primary cell, with measurements taken at 24 hours after chemical dosing in a microplate: 96-well plate.BSK_IMphg_VCAM1 is an assay component measured in the BSK_IMphg assay. It measures VCAM-1 antibody related to regulation of gene expression using ELISA technology.Data from the assay component BSK_IMphg_VCAM1 was analyzed at the endpoint, BSK_IMphg_VCAM1, in the positive analysis fitting direction relative to DMSO as the negative control and baseline of activity. Using a type of binding reporter, gain or loss-of-signal activity can be used to understand protein changes. To generalize the intended target to other relatable targets, this assay endpoint is annotated to the 'cell adhesion molecules' intended target family, where the subfamily is 'Immunoglobulin CAM'.
(§1) The levels of cell surface (or secreted, indicated by the prefix "s") biomarker endpoints were measured by ELISA. Overt cytotoxicity to cells in confluent adherent cultures (all systems other than the BT system) was assessed by measuring total protein levels using sulforhodamine B (SRB) staining in parallel cultures at the time of biomarker measurements, indicated as SRB endpoints. For proliferation assays for adherent cell types, individual cell types are cultured at sub-confluence and relative cell numbers quantified by SRB staining at time points optimized for each system (48 h: 3C and CASM3C systems; 72 h: BT and HDF3CGF systems; 96 h: SAg system). SRB was performed by staining cells with 0.1% SRB after fixation with 10% TCA and reading wells at 560 nm.Viability and proliferation of PBMC (T cells) was quantified by Alamar Blue reduction for the SAg and BT systems. For PBMC viability (referred to as PBMC Cytotoxicity within the assay endpoint names), cells were plated (75,000/well in a 96-well plate) and then chemical samples added for 1 h before addition of activators, SEB and TSST-1 (20 ng/mL final concentration each). Cells were incubated for 90 h. Then, Alamar Blue (20 uL/well) (Invitrogen, Cat DAL1100) was added for 6 h, and the plates were read with a fluorescence microplate reader at 546/580 nm (excitation/emission). For PBMC proliferation, cells were plated and activated as above but incubated for only 16 h prior to addition of Alamar Blue. Plates were read after 6 h.

Read-out in experiment [7]: Intercellular Adhesion Molecule 1 (ICAM1), ICAM1 (gene 3383)
In words: BSK_hDFCGF_ICAM1: BioMAP Diversity Plus: hDFCGF Assay for Intercellular Adhesion Molecule 1 (ICAM1) Biomarker Activity (AID 2284287). The following applies: primary human foreskin fibroblasts. As to the method:
BSK_hDFCGF is a cell-based, multiplexed-readout assay that uses foreskin fibroblast, a human skin primary cell, with measurements taken at 24 hours after chemical dosing in a 96-well plate.BSK_hDFCGF_ICAM1 is an assay component measured in the BSK_hDFCGF assay. It measures ICAM-1 antibody related to regulation of gene expression using ELISA technology.Data from the assay component BSK_hDFCGF_ICAM1 was analyzed at the endpoint, BSK_hDFCGF_ICAM1, in the positive analysis fitting direction relative to DMSO as the negative control and baseline of activity. Using a type of binding reporter, gain or loss-of-signal activity can be used to understand protein changes. To generalize the intended target to other relatable targets, this assay endpoint is annotated to the 'cell adhesion molecules' intended target family, where the subfamily is 'Immunoglobulin CAM'.
as §1

Read-out in another experiment: CD40, CD40 (gene 958)
Nature of the experiment: BSK_IMphg_CD40: BioMAP Diversity Plus: IMphg Assay for CD40 Biomarker Activity (AID 2284288). The following applies: primary human endothelial cells with macrophages. The gist of the method: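 ELISA read-out of cell-surface CD40 at 24 h in human venular endothelial cell/macrophage co-cultures. Activity fitted in the positive direction against DMSO; parallel SRB staining (560 nm) gauges overt cytotoxicity.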

Read-out in experiment [8]: TIMP metallopeptidase inhibitor 2 (TIMP2), TIMP2 (gene 7077)
Nature of the experiment: BSK_hDFCGF_TIMP2: BioMAP Diversity Plus: hDFCGF Assay for TIMP metallopeptidase inhibitor 2 (TIMP2) Biomarker Activity (AID 2284289). The following applies: primary human foreskin fibroblasts. The gist of the method: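 Primary human foreskin fibroblasts in the hDFCGF system, dosed for 24 h; TIMP-2 level measured by ELISA, fitted in the positive direction against DMSO; cytotoxicity checked in parallel by sulforhodamine B total protein staining.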

Each structure is given as a SMILES string. Several values for one entry are separate records, joined by “and”; a condition that tells them apart may be missing. Equal entries are not always repeated. Where a structure was tested more than once in an assay, its records may differ in their call. Activity calls are given as the source filed them. How the source made its calls: active means hit-call score of the fitted dose curve at least 0.9, where 1 is the maximum; inactive means score below 0.9.

For orientation: AC50 means the midpoint of the concentration-response curve, whichever way the signal moves. With `NS(=O)(=O)C(F)(F)C(F)(F)C(F)(F)C(F)(F)C(F)(F)C(F)(F)C(F)(F)C(F)(F)F`, the AC50 in experiment [1] was 24.3 µM (active) and 11.4 µM (active); in experiment [2] it was 25.1 µM (active) and 38 µM (active); in the experiment with KRT18 (gene 3875), 46.9 µM (active) and 48 µM (active); in [3], 30 µM (active); in experiment [5], 21.7 µM (active) and 17.3 µM (active); in [6], 47.3 µM (active) and 56.6 µM (active). Also, the AC50 in experiment [7] is 12.1 µM (active) and 15.7 µM (active); with CD40, CD40 (gene 958) it was 31.8 µM (active) and 25.7 µM (active); in [8] it was 53.9 µM (active) and 52.3 µM (active). Also, the result in experiment [4] was inactive.

For `O=C(O)C(F)(F)C(F)(F)C(F)(F)C(F)(F)C(F)(F)C(F)(F)C(F)(F)C(F)(F)F`, the AC50 was 23.3 µM (active) and 24.3 µM (active) in [1]; 30 µM (active) and 47.6 µM (active) with KRT18 (gene 3875); 54 µM (active) and 56.6 µM (active) in [3]; 30 µM (active) in [6]; 30 µM (active) and 44.9 µM (active) with CD40, CD40 (gene 958). The outcome in [2], in [4], in experiment [5], in experiment [6], in experiment [7] and in experiment [8] was inactive.

`COc1ccc(O)c(C(C)(C)C)c1`: the result (in experiment [1]; in experiment [2]; with KRT18 (gene 3875); in experiment [3]; in [4]; in experiment [5]) was inactive. Moreover, the outcome in [7] and in experiment [8] was inactive.

As for `O=S(=O)(O)C(F)(F)C(F)(F)C(F)(F)C(F)(F)C(F)(F)C(F)(F)F`, the result (in experiment [1]; in [2]; in the experiment with KRT18 (gene 3875); in [3]; in [4]; in experiment [5]) was inactive. For the same compound, the outcome is “inactive” in experiment [6]; “inactive” in experiment [7]; “inactive” in the experiment with CD40, CD40 (gene 958); “inactive” in [8].

Regarding `O=C(O)C(F)(F)C(F)(F)C(F)(F)C(F)(F)C(F)(F)F`, the result (in experiment [1]; in experiment [2]; with KRT18 (gene 3875); in experiment [3]; in experiment [4]; in [5]) was inactive. In addition, the outcome in experiment [6] is “inactive”; in [7], “inactive”; in the experiment with CD40, CD40 (gene 958), “inactive”; in experiment [8] it was “inactive”.

Consider `O=C(O)C(F)(F)C(F)(F)C(F)(F)C(F)(F)C(F)(F)C(F)(F)C(F)(F)C(F)(F)C(F)(F)F`, for which the AC50 was 10.1 µM (active) and 14.2 µM (active) in experiment [1]; 7.27 µM (active) in [2]; 14.5 µM (active) with KRT18 (gene 3875); 15.1 µM (active) and 17.4 µM (active) in [3]; 56.1 µM (active) and 56.6 µM (active) in experiment [5]; 54.8 µM (active) and 26.9 µM (active) in experiment [6]. Further, the AC50 in experiment [7] was 49.8 µM (active) and 49 µM (active); with CD40, CD40 (gene 958), 45.9 µM (active) and 42.3 µM (active); in experiment [8], 11.2 µM (active) and 19.7 µM (active). The result (in [2]; with KRT18 (gene 3875); in experiment [4]) was inactive.

With `O=S(=O)(O)C(F)(F)C(F)(F)C(F)(F)C(F)(F)F`, the result (in experiment [1]; in experiment [2]; with KRT18 (gene 3875); in experiment [3]; in experiment [4]; in [5]) was inactive. Also, the outcome is “inactive” in experiment [6]; “inactive” in [7]; “inactive” in the experiment with CD40, CD40 (gene 958); “inactive” in experiment [8].
